Data from PubChem BioAssay (NCATS).
Records with an inconclusive call do not appear. Values without a mark were called inactive. The source made the active and inactive calls. The call rests on the fitted dose curve; in most records, active means well fitted inhibition curve with a large enough effect; inconclusive means small, poorly fitted or top-dose-only effect; inactive means flat fitted curve, though single readings scatter.
Potency means the concentration at half of the fitted maximal effect.

Test: BET inhibitor-based combinations targeting novel dependencies in MECOM-rearranged (r) AML: AML-194 cell line (AID 2202237; further: nearly all actives have a fitted effect of over 40% in size)
Conditions: AML-194 (MECOM-r AML) viability, CellTiter-Glo, 48 h; series mostly up to 46 µM; viability (% of control): at the top concentration
Excerpt: Ecotropic viral insertion site 1 (EVI1) is located on chromosome 3q26.2 as part of the MECOM (MDS and EVI1 complex) locus. Under normal hematopoiesis, EVI1 is a regulator of hematopoietic stem cell maintenance and self-renewal and EVI1 levels decrease as the cells differentiate. In approximately 5-10% of de novo acute myeloid leukemia (AML) EVI1 is aberrantly expressed, including Chromosomal inv(3)(q21;q26.2) or t(3;3)(q21;q26.2) alterations (MECOM-r) that account for about 50% of AML with EVI1 overexpression 31. AMLs with high levels of EVI1 have a poor prognosis and an overall survival time averaging between 10-14 months. EVI1 overexpression confers resistance in leukemia cells, highlighting the need to develop new targeted therapies for EVI1 overexpressing AMLs.
Here, we performed an unbiased chemical drug screening by evaluating the single agent activity of a collection of 2,480 oncology-focused, approved and investigational drugs (NCATS Mechanism Interrogation Plates, MIPE v5.0) against a panel of seven AML cell lines. These included four MECOM-r cell-lines (AML-191, AML-194, UCSD-AML1 and HNT-34) and three non-MECOM-r AMLs (MV4-11, OCI-AML3 and SET-2). Exploiting the mechanistic redundancy built in the library, we identified target-level sensitivities in MECOM-r AML cells and relative activity as compared to other AML subtypes.
A collection of 2480 mechanistically annotated dugs (MIPE v5.0) was used to screen four 3q26.2 rearranged AML cell lines and three non-3q26.2 rearranged AML cell lines. This library purposely exploits redundancy by including multiple inhibitors of key onco-targets, while simultaneously encompassing mechanistic diversity, targeting more than 800 distinct mechanisms of action. Briefly, cells were seeded in 5 uL of growth media using a Multidrop Combi dispenser into 1536 well white polystyrene tissue culture treated plates (Corning) at a density of 500cells/well. For each cell-line, for each of the 2480 drugs in MIPE v5.0 library, an 11-point dose curve was generated via a 1536 pin-tool. Plates were incubated for 48 hr at standard incubator conditions, covered by a stainless steel gasketed lid to prevent evaporation. Cell viability was determined by luminescence based, Cell Titer Glo assay (Promega). In detail, 3 uL of Cell Titer Glo were added to each well and plates were incubated at room temperature for 15 min with a stainless-steel lid in place. Luminescence readings were taken using a Viewlux (PerkinElmer) with a 2 s exposure time per plate. Compound dose-response curves were normalized to DMSO and empty well controls on each plate. Quantitative drug activity data from dose-response curves was determined utilizing area Under the Curve (AUC) and Z-transformed AUC (Z-AUC, a mean-centering transformation applied to each individual cell-line screened).
In the case of CCCCCCCCCCCCCCCCOCCCOP(=O)(O)COC(CO)Cn1ccc(N)nc1=O (stereo not given), the “viability (% of control)” value is reported as 100%.
For COCCn1c2c([n+](Cc3cnccn3)c1C)C(=O)c1ccccc1C2=O, the Potency was 0.186 µM (active).
In the case of COCCOc1cnc2ccn([C@H](C)c3nnc4c(F)cc(-c5cnn(C)c5)cn34)c(=O)c2c1, the “viability (% of control)” value is reported as 108%.
For Nc1nc(Nc2ccc3c(c2)CC[C@@H](N2CCCC2)CC3)nn1-c1cc2c(nn1)-c1ccccc1CCC2, the Potency was 20.9 µM (active).
With COc1ccc(-c2oc3c(CC=C(C)C)c(OC4O[C@H](CO)[C@@H](O)[C@H](O)[C@H]4O)cc(O)c3c(=O)c2OC2O[C@@H](C)[C@H](O)[C@@H](O)[C@H]2O)cc1 (stereo not given in full) the “viability (% of control)” value was 118%.
For c1ccc(Cn2c(-c3ccc(OCC(C4CCNCC4)n4c(-c5ccccc5)nc5ccccc54)cc3)nc3ccccc32)cc1 (stereo not given), the Potency was 23.5 µM (active).
In the case of CCOC(=O)c1ccc(C#Cc2ccc3c(c2)C(C)(C)CCS3)nc1, the “viability (% of control)” value is reported as 95.5%.
In the case of CCC(=O)N1CCOc2c(cc(-c3cc(OC)cc(OC)c3)cc2C(=O)N[C@H]2CCCN(C)C2)C1, the Potency is reported as 18.6 µM (active).
With OC1CCC(Oc2cccc3cnc(Nc4ccc5nc[nH]c5c4)nc23)CC1 (stereo not given) the Potency was 1.32 µM (active).
With c1ccc2[nH]c(-c3cscn3)nc2c1 the Potency was 18.6 µM (active).
With O=C(NO)c1cnc(N2C[C@H]3C[C@@H]2CN3c2cc(C(F)(F)F)ccn2)nc1 the Potency was 4.17 µM (active).
In the case of CN1CCCN(C(=O)c2cccc(-c3ccc(/C=C4/C(=O)Nc5ccc(Cl)cc54)o3)c2)CC1, the Potency is reported as 1.86 µM (active).
In the case of O=C(O)CCCCN(CCc1ccccc1OCc1ccc(CCc2ccccc2)cc1)Cc1ccc(C(=O)O)cc1, the “viability (% of control)” value is reported as 108%.
In the case of Cn1c(NC[C@@H](N)Cc2ccccc2)nc(-c2ccncc2)c(-c2ccc3ccccc3c2)c1=O, the Potency is reported as 26.3 µM (active).
With C=CC(=O)Nc1cc(N2CCN(CC)CC2)ccc1Nc1cc(N(C)C(=O)Nc2c(Cl)c(OC)cc(OC)c2Cl)ncn1 the “viability (% of control)” value was 96.3%.
In the case of COc1cc2c3c(n(CCCN4CCOCC4)c(=O)c2cc1OC)-c1cc2c(cc1C3=O)OCO2, the Potency is reported as 0.417 µM (active).
With N#Cc1cc2cc(CN3CCC(Nc4ncnc5sc(CC(F)(F)F)cc45)CC3)c(O)cc2n1Cc1cn[nH]c1 the Potency was 26.3 µM (active).
For O=C(Nc1cccc(Nc2ncc(Br)c(NCCc3cnc[nH]3)n2)c1)N1CCCC1, the Potency was 5.9 µM (active).
With COC(=O)N(CC(=O)O)Cc1cccc(OCc2nc(-c3ccc(Cl)cc3)oc2C)c1 the “viability (% of control)” value was 96.8%.
In the case of CN(C)c1cc(NC(=O)CNC(C)(C)C)c(O)c2c1C[C@H]1C[C@H]3[C@H](N(C)C)C(=O)C(C(N)=O)=C(O)[C@]3(O)C(=O)C1=C2O, the “viability (% of control)” value is reported as 83%.
In the case of CC(C)c1ccc(Cn2ccc3c4c(N)nc(NC5CC5)nc4ccc32)cc1, the Potency is reported as 1.48 µM (active).
For C/C=C/C[C@@H](C)C(=O)[C@H]1C(=O)N[C@@H](C(C)C)C(=O)N(C)CC(=O)N(C)[C@@H](CC(C)C)C(=O)N[C@@H](C(C)C)C(=O)N(C)[C@@H](CC(C)C)C(=O)N[C@@H](C)C(=O)N[C@H](C)C(=O)N(C)[C@@H](CC(C)C)C(=O)N(C)[C@@H](CC(C)C)C(=O)N(C)[C@@H](C(C)C)C(=O)N1C, the Potency was 10.2 µM (active).
With C=CCc1cccc(/C=N/NC(=O)CN2CCN(Cc3ccccc3)CC2)c1O the Potency was 14.8 µM (active).
For C=C1C(=O)O[C@@H]2[C@H]3C(C)=CC[C@@]34O[C@@]4(C)CC[C@@H]12, the Potency was 13.2 µM (active).
In the case of CCC(C)CNCC(=O)N1CCc2sccc2C1c1cccc(C)n1 (stereo not given), the “viability (% of control)” value is reported as 107%.
In the case of N[C@@H]1CN(c2c(F)cc3c(=O)c(C(=O)O)cn([C@@H]4C[C@@H]4F)c3c2Cl)CC12CC2, the “viability (% of control)” value is reported as 83.3%.
With CCCCc1ccc2nc(NC(=O)OC)[nH]c2c1 the Potency was 0.105 µM (active).
In the case of NC(=O)c1cccc2c(NC(CN3CCC3)c3ccc(Cl)c(C(F)(F)F)c3)ncnc12 (stereo not given), the Potency is reported as 16.6 µM (active).
In the case of Cc1ccc(NC(=O)c2ccc(CN3CC[C@H](N(C)C)C3)c(C(F)(F)F)c2)cc1Nc1nccc(-c2cncnc2)n1, the Potency is reported as 14.4 µM (active).
In the case of CN(C)c1ccccc1CN1CCCN(Cc2ccccc2N(C)C)C1c1ccncc1, the “viability (% of control)” value is reported as 91.4%.
In the case of O=C1NC(=O)/C(=C/c2cccc(C(F)(F)F)c2)S1, the “viability (% of control)” value is reported as 99.7%.
For COc1cc(O)c2c(c1)C1OC1C[C@H](O)[C@H](O)C(=O)C=CC[C@H](C)OC2=O (stereo not given in full), the Potency was 1.48 µM (active).
In the case of CCN1CCN(Cc2ccc(-c3cc4c(N[C@H](C)c5ccccc5)ncnc4[nH]3)cc2)CC1, the Potency is reported as 26.3 µM (active).
In the case of C[N+](C)(C)CC(=O)O, the “viability (% of control)” value is reported as 121%.
With C[C@@H]1Cc2c([nH]c3ccccc23)[C@@H](c2c(F)cc(/C=C/C(=O)O)cc2F)N1CC(C)(C)F the “viability (% of control)” value was 87.8%.
With COc1cc(OC)c(NC(=O)Nc2cc(C)on2)cc1Cl the “viability (% of control)” value was 95%.
With O=C(c1ccc(F)c(F)c1Nc1ccc(I)cc1F)N1CC(O)([C@@H]2CCCCN2)C1 the Potency was 7.42 µM (active).
In the case of CC[C@H]1OC(=O)[C@H](C)[C@@H](O[C@H]2C[C@@](C)(OC)[C@@H](O)[C@H](C)O2)[C@H](C)[C@@H](O[C@@H]2O[C@H](C)C[C@H](N(C)C)[C@H]2O)[C@](C)(O)C[C@@H](C)C(=O)[C@H](C)[C@@H](O)[C@]1(C)O, the “viability (% of control)” value is reported as 115% [at 15.6 µM].
For COc1cc2c(Oc3ccc4[nH]c(C)cc4c3F)ccnc2cc1OCC1(N)CC1, the Potency was 8.33 µM (active).
In the case of O=C(Nc1cc(Oc2cc(F)c(NC(=O)C3(C(=O)Nc4ccc(F)cc4)CC3)cc2F)ccn1)C1CC1, the Potency is reported as 14.8 µM (active).
